Laboratory results as given in PubChem BioAssay (Tox21).
“And” between values parts separate entries of the source, which are not always exact repeats. Identical values can stand only once. Inconclusive results are not listed. The source made the active and inactive calls. Unless noted, calls come from the whole dose curve; as a rule, active = well fitted curve in the direction sought with a large enough effect in the repeat runs; inconclusive = weak or mixed curves; inactive = no such curve, though single readings can be large; an effect the other way counts as inactive or inconclusive.

What was measured:
[1] = qHTS assay for small molecules that induce genotoxicity in human embryonic kidney cells expressing luciferase-tagged ATAD5 (AID 651632); note: nearly all actives have a fitted effect of over 15% in size
In short: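 Genotoxicity read-out via ATAD5-luciferase: HEK293T cells, 16 hr compound incubation at 37C, Amplite detection.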

[2] = qHTS assay for small molecules that induce genotoxicity in human embryonic kidney cells expressing luciferase-tagged ATAD5 - cell viability (AID 651634; calls by dose curve; note: nearly all actives have a fitted effect of over 25% in size)
In short: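 Live-cell protease activity (CellTiter-Fluor, fluorescence) indicates viability. HEK293T cells with luciferase-tagged ATAD5; 15.5 hr compound treatment at 37C.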

[3] = qHTS assay for small molecule disruptors of the mitochondrial membrane potential - cell viability (AID 720634; calls by dose curve;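 note: human HepG2 liver cancer cells; series mostly up to about 83 µM; nearly all actives have a fitted effect of over 20% in size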)
In short: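 Human hepatoma HepG2 cells were treated for 1 hr with test chemicals, then given m-MPI dye and CellTiter-Glo. Cell viability reflects luminescence proportional to cellular ATP.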

[4] = qHTS assay to test for compound auto fluorescence at 590 nm (red) in HepG2 cells (AID 720674)
In short: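 1 hr compound incubation on HepG2 cells, 37 C, 5% CO2; plate read ex 540 nm / em 590 nm; intensities reported as Rose Bengal sodium equivalents.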

[5] = qHTS assay to test for compound auto fluorescence at 535 nm (green) in HepG2 cells (AID 720675)
[6] = qHTS assay to test for compound auto fluorescence at 460 nm (blue) in HEK293 cells (AID 720678)
In short: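 Auto fluorescence in the blue band was quantified as triamterene equivalency. HEK293 cells were seeded at 2,000/well, dosed after a 4-5 hr attachment, and kept overnight at 37C before the 405/460 nm reading.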

[7] = qHTS assay to test for compound auto fluorescence at 590 nm (red) in HEK293 cells (AID 720679)
In short: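 Autofluorescence equivalency to Rose Bengal sodium, 540/590nm, in HEK293 cells exposed overnight to 23 nL compound per well.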

[8] = qHTS assay to test for compound auto fluorescence at 535 nm (green) in HEK293 cells (AID 720680)
[9] = qHTS assay to test for compound auto fluorescence at 460 nm (blue) in HEK293 cell free culture (AID 720681)
In short: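 Blue fluorescence (Ex 405/Em 460 nm, triamterene-equivalent) was read immediately after pin transfer of compound or DMSO into medium (DMEM, 10% FBS) without cells.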

[10] = qHTS assay to test for compound auto fluorescence at 535 nm (green) in HEK293 cell free culture (AID 720682)
In short: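 DMEM + 10% FBS, cell-free; cpd or DMSO pinned in; Ex485/Em535 read; output as fluorescein-equivalent signal.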

[11] = qHTS assay to test for compound auto fluorescence at 590 nm (red) in HepG2 cell free culture (AID 720684)
In short: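 Plate contents were MEM with 10% FBS plus test compound or DMSO, no cells. Fluorescence was recorded with 540 nm excitation and 590 nm emission.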

[12] = qHTS assay to test for compound auto fluorescence at 460 nm (blue) in HepG2 cell free culture (AID 720685)
In short: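 Compound (23 nL) or DMSO pinned into cell-free MEM with 10% FBS; blue fluorescence read at 405/460 nm excitation/emission, expressed as auto-fluorescence equivalency to triamterene.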

[13] = qHTS assay to test for compound auto fluorescence at 535 nm (green) in HepG2 cell free culture (AID 720686)
[14] = qHTS assay to test for compound auto fluorescence at 460 nm (blue) in HepG2 cells (AID 720687)
In short: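 Blue-channel autofluorescence (Ex/Em 405/460 nm, triamterene-equivalent) was measured after 1 hr compound exposure at 37 C, 5% CO2. Cells were HepG2, plated overnight at 37 C in MEM plus 10% FBS.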

[15] = qHTS assay for small molecule agonists of the p53 signaling pathway (AID 651631; calls by dose curve; note: nearly all actives have a fitted effect of over 15% in size)
In short: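 Testing took place in human colorectal HCT-116 cells with stable p53RE-driven beta-lactamase. After 16 h of compound exposure at 37 °C, a FRET substrate was added and fluorescence recorded 2 h later.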

[16] = qHTS assay for small molecule agonists of the p53 signaling pathway - cell viability (AID 651633; calls by dose curve; note: series mostly up to about 83 µM; nearly all actives have a fitted effect of over 30% in size)
In short: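 Viability counter-read: CellTiter-Glo luminescence (30 min, room temperature) in the same p53RE-bla plates. These plates had been exposed to compounds for 16 h at 37 C.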

[17] = qHTS assay for small molecule disruptors of the mitochondrial membrane potential (AID 720635); note: potency is the fitted concentration of half-maximal effect
In short: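 Mitochondrial membrane potential tracked with Mito-MPS dye, red aggregates (ex 540/em 590 nm) against green monomers (ex 490/em 535 nm). Compound treatment 1 hr at 37C, dye 30 min in HepG2.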

[18] = target: Glucocorticoid receptor (Homo sapiens) (UniProt P04150); test: qHTS assay to identify small molecule antagonists of the glucocorticoid receptor (GR) signaling pathway (AID 720692; active = well fitted inhibition curve with a large enough effect in the signal ratio in the repeat runs, not every such curve was filed as active; the % refers to the signal ratio)
In short: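 Fluorescence from cleaved LiveBLAzer B/G FRET substrate reports GRE-driven beta-lactamase in HeLa cells; compounds are tested against 5 nM dexamethasone (final) over 18 h at 37 C, substrate incubation 2 h at room temperature.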

[19] = qHTS assay to test for compound auto fluorescence at 590 nm (red) in HEK293 cell free culture (AID 720683)
In short: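 Red-channel autofluorescence of compounds in culture medium (DMEM, 10% FBS), no cells, measured at 540/590 nm. Rose Bengal sodium is the reference fluorophore for equivalence.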

[20] = target: Glucocorticoid receptor (Homo sapiens) (UniProt P04150); test: qHTS assay to identify small molecule agonists of the glucocorticoid receptor (GR) signaling pathway (AID 720691; active = well fitted activation curve with a large enough effect in the signal ratio in the repeat runs, not every such curve was filed as active; the % refers to the signal ratio)
In short: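 Beta-lactamase reporter activity, read as fluorescence intensity, was measured in GR-bla HeLa cells exposed to compounds for 18 h at 37 C and then loaded with LiveBLAzer B/G FRET substrate for 2 h at room temperature.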

Measured: Potency

Glucocorticoid receptor (Homo sapiens), sequence (P04150 whole entry, looked up): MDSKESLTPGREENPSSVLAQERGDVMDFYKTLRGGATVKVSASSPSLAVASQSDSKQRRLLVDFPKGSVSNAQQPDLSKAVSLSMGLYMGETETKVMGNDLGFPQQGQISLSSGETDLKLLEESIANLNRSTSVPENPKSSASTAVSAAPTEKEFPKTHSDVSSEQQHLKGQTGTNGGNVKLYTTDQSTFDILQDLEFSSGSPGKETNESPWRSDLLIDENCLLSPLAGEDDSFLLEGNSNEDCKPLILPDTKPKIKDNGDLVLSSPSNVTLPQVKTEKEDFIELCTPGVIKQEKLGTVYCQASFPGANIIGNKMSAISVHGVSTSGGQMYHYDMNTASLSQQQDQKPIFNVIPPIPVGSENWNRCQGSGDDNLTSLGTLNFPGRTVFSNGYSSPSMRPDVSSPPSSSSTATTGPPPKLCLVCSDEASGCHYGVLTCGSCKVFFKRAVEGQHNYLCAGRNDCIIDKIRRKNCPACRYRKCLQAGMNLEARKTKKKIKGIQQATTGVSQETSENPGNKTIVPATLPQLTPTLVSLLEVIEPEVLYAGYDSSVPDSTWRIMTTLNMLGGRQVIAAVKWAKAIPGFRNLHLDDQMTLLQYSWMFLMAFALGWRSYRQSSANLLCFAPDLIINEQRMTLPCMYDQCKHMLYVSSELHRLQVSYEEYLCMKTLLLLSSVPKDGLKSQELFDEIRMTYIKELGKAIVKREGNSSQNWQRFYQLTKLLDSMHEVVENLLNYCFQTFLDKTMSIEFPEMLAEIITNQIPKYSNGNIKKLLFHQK

CCCCN(CCCC)SN(C)C(=O)Oc1cccc2c1OC(C)(C)C2
not listed: [15] | [16] | [17] | [18] | [19] | [20]
inactive: all other assays above

CC(C)OC(=O)Nc1cccc(Cl)c1
active: [17] 47.9 µM and 24.3 µM
not listed: [3] | [11] | [18] | [19] | [20]
inactive: all other assays above

C=CC(N)=O
not listed: [1] | [2] | [17] | [19] | [20]
inactive: all other assays above

CC(=O)C=C(C)C
not listed: [15] | [16] | [18]
inactive: all other assays above

CCCN(CCC)c1c([N+](=O)[O-])cc(C(F)(F)F)cc1[N+](=O)[O-]
not listed: [15] | [17] | [18] | [19] | [20]
inactive: all other assays above

C[C@]12CC[C@H]3[C@@H](CC[C@@]45O[C@@H]4C(O)=C(C#N)C[C@]35C)[C@@H]1CC[C@@H]2O
not listed: [15] | [17] | [18] | [20]
inactive: all other assays above

CCC(C)(CC)c1cc(NC(=O)c2c(OC)cccc2OC)on1
not listed: [11] | [15] | [16] | [17] | [18] | [20]
inactive: all other assays above

O=Cc1cccc(Oc2ccccc2)c1
not listed: [11] | [15] | [16] | [17] | [20]
inactive: all other assays above

Cc1[nH]c(=O)n(C(C)(C)C)c(=O)c1Cl
not listed: [15] | [18] | [20]
inactive: all other assays above
